Measurements reported in PubChem BioAssay (NCATS).
Inconclusive results are not listed. A call without a number means that no potency is given here. The source made the active and inactive calls. Calls follow the shape of the dose curve; as a rule, active = well fitted inhibition curve with a large enough effect; inconclusive = small, poorly fitted or top-dose-only effect; inactive = flat fitted curve, though single readings scatter. Where a SMILES comes first, the peptide text is derived from it. The star is where a group is joined. AFC = O=c1cc(C(F)(F)F)c2ccc(N*)cc2o1

Assay: P-glycoprotein substrates identified in KB-8-5-11 adenocarcinoma cell line, qHTS therapeutic library screen (AID 1346987); also: nearly all actives have a fitted effect of over 65% in size
Details: KB-8-5-11 (P-gp overexpressing) viability, CellTiter-Glo, 72 h; series mostly up to 44.5 µM
How it was run: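 KB-8-5-11: colchicine-selected sub-line of KB-3-1 over-expressing P-gp; assay medium lacked colchicine. 72 h drug exposure at 37 degree C, CellTiter-Glo.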
Potency is read from the fitted curve at half-maximal effect.

Row | SMILES | Potency | activity change, negative = cytotoxicity | outcome
1 | CC1(C)CCC(C)(C)c2cc3c(cc21)Sc1ccccc1N=C3c1ccc(C(=O)O)cc1 | inactive | – | –
2 | CC(=O)NC(CCC(=O)O)C(=O)NCCc1ccc(O)cc1 (centres undefined) | inactive | – | –
3 | CC(=O)N[C@@H](CC(C)C)C(=O)N[C@@H](CCC(=O)O)C(=O)N[C@@H](CCC(=O)O)C(=O)N[C@@H](CC(=O)O)C(=O)Nc1ccc2c(C(F)(F)F)cc(=O)oc2c1 (Ac-LEED-{AFC}) | inactive | – | –
4 | CC(=O)OC[C@@]12[C@@H](OC(C)=O)C[C@@H](C)[C@](C)([C@@H]3C[C@H]4C=CO[C@H]4O3)[C@H]1CCC[C@]21CO1 | inactive | – | –
5 | CC(=O)O[C@H]1C[C@@H]2[C@]3(CC[C@]4(C)[C@@H](C5(C)CCC(C(C)(C)O)O5)[C@@H](O)C[C@@]24C)C[C@@]32CC[C@H](O[C@@H]3OC[C@@H](O)[C@H](O)[C@H]3O)C(C)(C)[C@H]12 (some centres undefined) | inactive | – | –
6 | C=C1CC23CCC4[C@@](C)(CCC[C@@]4(C)C(=O)O)C2CCC1C3 (some centres undefined) | inactive | – | –
7 | C=C[C@@]1(C)CC(=O)C2[C@](C)(O1)[C@@H](OC(C)=O)[C@@H](O)[C@H]1C(C)(C)CCC[C@]21C (some centres undefined) | – | 9.24% [at 9.29 µM] (inactive) | –
8 | C=C1CCC2C(C)(COC3OC(COC(=O)CC(=O)O)C(O)C(O)C3O)CCCC2(C)C1CCC1=CCOC1=O (centres undefined) | inactive | – | –
9 | CC(NC(=O)CC(=O)O)c1nc2ccccc2c(=O)[nH]1 (centres undefined) | inactive | – | –
10 | COc1cc(C(C)=O)ccc1O[C@@H]1O[C@H](CO[C@@H]2O[C@@H](C)[C@H](O)[C@@H](O)[C@H]2O)[C@@H](O)[C@H](O)[C@H]1O | inactive | – | –
11 | CCC(CC)n1ccc2c(C(=O)NCc3c(C)cc(C)[nH]c3=O)cc(C#N)cc21 | inactive | – | –
12 | CC(C)=CCCC1(C)Oc2cc3c(c4c2C2C(O4)C(C)(O)CCC21)CN(C(CCC(=O)O)C(=O)O)C3=O (centres undefined) | inactive | – | –
13 | C[C@]12CC[C@@H]3c4ccc(O[C@@H]5O[C@H](C(=O)O)[C@@H](O)[C@H](O)[C@H]5O)cc4CC[C@H]3[C@@H]1CCC2=O | inactive | – | –
14 | CCCCCCc1cccc(NC(=O)[C@H](N)CCP(=O)(O)O)c1 | – | – | inactive [at 9.29 µM]
15 | OCCO[C@@H]1[C@@H](O)[C@H](O)[C@@H](CO)O[C@@H]1O | inactive | – | –
16 | COC(=O)C1=COC(O[C@@H]2O[C@H](CO)[C@@H](O)[C@H](O)[C@H]2O)/C(=C\COC(=O)c2ccc(OC3OC(CO)C(O)C(O)C3O)c(OC)c2)C1CC(=O)OCCc1ccc(O)cc1 (some centres undefined) | – | – | inactive [at 9.29 µM]
17 | O=C(O)c1cc(O)c2cccc(O)c2c1O[C@@H]1O[C@H](CO)[C@@H](O)[C@H](O)[C@H]1O | inactive | – | –
18 | CN(C)C/C=C/C(=O)Nc1ccc(C(=O)Nc2cccc(Nc3ncc(Cl)c(-c4c[nH]c5ccccc45)n3)c2)cc1 | 5.17 µM (active) | – | –
19 | C=C(C(=O)O)[C@@H]1CC=C2CCC[C@H](C)[C@@]2(C)C1 | inactive | – | –
20 | O=C(O)CCc1cc2ccoc2cc1O[C@@H]1O[C@H](CO[C@@H]2OC[C@](O)(CO)[C@H]2O)[C@@H](O)[C@H](O)[C@H]1O | inactive | – | –

Row | SMILES | Potency | activity change, negative = cytotoxicity | outcome
21 | COc1ccc(C)c2sc(NC(=O)c3ccncc3)nc12 | inactive | – | –
22 | CO[C@@H](Cc1ccc(OCCc2nc(-c3ccccc3)oc2C)c2ccsc12)C(=O)O | inactive | – | –
23 | CC1(C)CCCC2(C)C3=C(C(=O)OC3O)C(O)CC12 (centres undefined) | inactive | – | –
24 | CC1(C)CCC2(C(=O)OC3OC(COC4OC(CO)C(O)C(O)C4O)C(O)C(O)C3O)CCC3(C)C(=CCC4C5(C)CCC(O)C(C)(C(=O)O)C5CCC43C)C2C1O (centres undefined) | – | – | inactive [at 9.29 µM]
25 | COC1=CC(=O)C[C@@H](C)[C@]12Oc1cc(OC)cc(OC)c1C2=O | inactive | – | –
26 | FC(F)(F)c1cc(C(F)(F)F)c2ccc3nc(-c4nnco4)cn3c2n1 | inactive | – | –
27 | CC1(C)C(O)CCC2(C)C1C(O)C=C1COC(=O)C12O (centres undefined) | inactive | – | –
28 | CCOC(=O)[C@H](CCc1ccccc1)CC1(C(=O)N[C@H]2CCc3ccccc3N(CC(=O)O)C2=O)CCCC1 | inactive | – | –
29 | C=C1CC2C3(C)C(OC(C)=O)CC(=O)OC(C)(C)C3C(O)C(OC(C)=O)C2(C)C2C(=O)OC(C)C(=O)C12C (centres undefined) | inactive | – | –
30 | O=C1NC(=Nc2ccccc2F)S/C1=C\c1ccc(C(=O)O)cc1 | inactive | – | –
31 | CN1C(=O)N[C@@H](Cc2c[nH]c3c(Cl)cccc23)C1=O | inactive | – | –
32 | C[C@]12C=CC(=O)N[C@@H]1CC[C@@H]1[C@@H]2CC[C@]2(C)[C@@H](C(=O)Nc3cc(C(F)(F)F)ccc3C(F)(F)F)CC[C@@H]12 | inactive | – | –
33 | C=CCc1ccc(O[C@@H]2O[C@H](CO[C@@H]3O[C@@H](C)[C@H](O)[C@@H](O)[C@H]3O)[C@@H](O)[C@H](O)[C@H]2O)cc1 | inactive | – | –
34 | CC(=O)O[C@H](C[C@@H](C)[C@H]1C(=O)[C@H](O)[C@@]2(C)[C@@H]3CCC4C(C)(C)[C@@H](O[C@@H]5OC[C@H](O)[C@H](O)[C@H]5O)CC[C@@]45C[C@@]35CC[C@]12C)[C@@H]1OC1(C)C (some centres undefined) | inactive | – | –
35 | O=C(O[C@H]1[C@@H]2C=CO[C@@H](O[C@@H]3O[C@H](CO)[C@@H](O)[C@H](O)[C@H]3O)[C@@H]2[C@@]2(CO)O[C@@H]12)c1ccc(O)cc1 | inactive | – | –
36 | OC[C@H]1O[C@@H](OCCc2ccc(O)cc2)[C@H](O)[C@@H](O)[C@@H]1O | inactive | – | –
37 | COC1=CC(=O)O[C@@H](/C=C/c2ccccc2)[C@@H]1O | inactive | – | –
38 | CC1NC(=O)CNC(=O)C(C(C)C)NC(=O)C2CCCN2C(=O)C(C(C)C)NC(=O)C(Cc2c[nH]c3ccccc23)NC1=O (centres undefined) (cyclo(GAWVPV); configuration not given here) | inactive | – | –
39 | COC(=O)[C@@H]1C2CC3c4[nH]c5ccccc5c4CCN3CC2CC[C@@H]1O (some centres undefined) | inactive | – | –
